# Screening data as filed in PubChem.
# The sample as a whole holds a higher share of hits than the screen did.
# Cruzain inh noDet: inhibitors of Trypanosoma cruzi cruzain without detergent; 200,000 compounds, 2.3% hits; AID 1476; P25779; Potency, µM, for inactives: max response, negative = inhibition, most hits filed as inhibitors; purified cruzain, Z-FR-AMC fluorescence, no detergent;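 note: potency is the fitted concentration of half-maximal effect; plate controls were enzyme without inhibitor for no effect and buffer without enzyme for full effect; nearly all actives have a fitted effect of over 40% in size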
# Target sequence (P25779 123-467 limits assumed): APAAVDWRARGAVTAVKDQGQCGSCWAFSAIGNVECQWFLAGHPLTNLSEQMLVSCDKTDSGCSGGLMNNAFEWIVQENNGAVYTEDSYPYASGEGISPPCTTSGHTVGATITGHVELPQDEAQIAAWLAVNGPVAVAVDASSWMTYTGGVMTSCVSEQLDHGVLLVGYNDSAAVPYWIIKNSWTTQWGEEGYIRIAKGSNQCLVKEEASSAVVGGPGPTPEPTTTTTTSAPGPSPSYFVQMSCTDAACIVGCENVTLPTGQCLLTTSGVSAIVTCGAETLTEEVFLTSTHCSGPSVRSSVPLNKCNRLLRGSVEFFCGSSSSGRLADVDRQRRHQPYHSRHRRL
#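 Purified cruzain at 1.5 nM, pre-incubated 15 min with compound at room temperature in 100 mM sodium acetate pH 5.5, 5 mM DTT, 0.00005% Triton X-100. Reaction started with 2 uM Z-FR-AMC; AMC fluorescence increase over 60 s gives rate.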
# Cruzain inh Det: blocks cruzain activity in presence of Triton detergent; 200,000 compounds, 0.43% hits; P25779; AID 1478; Potency, µM, inactives show max response, negative = inhibition, hits mostly inhibitors; purified cruzain, Z-FR-AMC fluorescence, 0.01% Triton;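 note: potency is the fitted concentration of half-maximal effect; plate controls were neutral wells for no effect and buffer without enzyme for full effect; nearly all actives have a fitted effect of over 40% in size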
#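 Detergent-containing run (0.01% Triton X-100) in acetate buffer pH 5.5 with 5 mM DTT: enzyme at 1.5 nM final, 15 min compound preincubation at room temperature, then 2 uM Z-FR-AMC substrate. Activity taken as 60 s fluorescence increase at 360/450 nm.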
# NS1 inh: inhibitors of influenza NS1 protein function; Potency, µM (doses to about 46.1 µM), for the others: at the top dose activity, positive = more growth; 270,000 compounds, 0.4% hits; AID 2326; calls by dose curve; note: potency is the fitted concentration of half-maximal effect; actives are rising curves; nearly all actives have a fitted effect of over 50% in size
#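 Compounds were scored for reversing the slow growth caused by influenza A NS1 in S. cerevisiae, measured by optical density at 600 nm. Assay medium contained 2% galactose at pH 6.0; NS1-free yeast of the same strain were the positive control.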
# NS1 inh valid: validation of influenza NS1 protein function inhibitors; shares compounds with NS1 inh; influenza NS1 function cell assay, 15-point titration; 1,400 tested, under 10 active; activity change, negative = inhibition, % at 32.9 µM; calls by dose curve; note: 0% is about no effect
# PR8 titer: influenza NS1 inhibitors: inhibition of influenza A/PR/8/34 replication; shares compounds with NS1 inh; AID 504647; MDCK infected influenza A/PR/8/34, virus titer TCID50; stronger effect = lower value; 95 compounds, 30% hits; virus titer (log TCID50), log10 TCID50 at 5 µM; call rule not given here
# * hit, by the source's call; ? = inconclusive; · = no result shown. Unless noted, calls come from the whole dose curve; as a rule, active = well fitted curve in the direction sought with a large enough effect; inconclusive = small, poorly fitted or top-dose-only effect, or another doubt; inactive = no such curve, though single readings can be large; an effect the other way counts as inactive or inconclusive.
SMILES,Cruzain inh noDet,Cruzain inh Det,NS1 inh,NS1 inh valid,others
COCCn1nnnc1C(c1cc2ccc(OC)cc2[nH]c1=O)N1CCN(C2CCCCC2)CC1 (stereo unspecified),-2%,-2%,4.5µM*,-13,PR8 titer=7.5*
Cc1noc(/C=C/N(C)C)c1S(=O)(=O)N1CCCC(C(=O)NC(C)c2ccccc2)C1 (stereo unspecified),26%,-1%,1.8µM*,?,PR8 titer=7.7
COc1ccc([C@H]2[C@H](C(=O)C(C)(C)C)N3N=Cc4ccccc4C3[C@]23N=C(c2ccccc2)OC3=O)cc1 (stereo partly specified),?,-9%,2µM*,-10,
CCC(C)NC(=O)COC(=O)Cc1sc(N)nc1-c1ccc(C)cc1 (stereo unspecified),-10%,-7%,1.1µM*,8,
Cn1c(N)c(C(=O)COC(=O)c2cc(C3CC3)nc3ccccc23)c(=O)n(Cc2ccccc2)c1=O,-3%,1%,11µM*,10,
CCOc1ccc2nc(SCC(=O)N3c4ccccc4Sc4ccccc43)sc2c1,?,1%,-1%,·,
CCc1c(C)nc(/N=C(/NC(=O)c2ccccc2)Nc2ccccc2OC)[nH]c1=O,·,·,18%,·,
Cc1cccc(NC(=S)/N=C(\N)Nc2nc(C)c3ccc(C)cc3n2)c1,?,2%,24%,·,
CCOC(=O)Cn1c(=O)n(-c2ccccc2OC)c2nc(-c3ccccc3F)nc(C(N)=O)c21,?,-6%,·,·,
O=C(N/N=C/c1c[nH]c2ccccc12)c1cc(-c2ccc3ccccc3c2)n[nH]1,?,-9%,?,-3,
Cc1cc(C(=O)O)ccc1-n1c(C)cc(/C=C2\SC(=O)NC2=O)c1C,·,·,11µM*,17,
COc1cccc(CN2CCNC(=O)C2CC(=O)NC2CCCCCCC2)c1 (stereo unspecified),·,·,23%,·,
O=C(CN1C(=O)/C(=C\C=C\c2ccccc2)SC1=S)Nc1ccc(F)cc1,6.3µM*,-7%,18µM*,-5,
Cc1cccc(-c2nnc3n2N=C(c2ccc(Br)cc2)CS3)c1,-3%,3%,-7%,·,
OC(CNCC(c1ccco1)N1CCCCC1)c1ccccc1 (stereo unspecified),7%,-4%,2.2µM*,7,
C#CCSc1nnc(-c2ccc(C)cc2)o1,5%,-2%,-6%,·,
CC(=O)c1cccc(S(=O)(=O)N2CCN(c3nc4cc(C)cc(C)c4cc3C#N)CC2)c1,16µM*,-1%,10µM*,0,
CC(=O)Nc1ccc(NC(=O)c2cc3sccc3n2Cc2ccc(Cl)cc2)cc1,?,-1%,·,·,
CCc1ccc(/C=N/N2CCN(c3ccccn3)CC2)cc1,·,·,12%,·,
COc1ccc2nc(SCC(=O)NCc3ccccc3)[nH]c2c1,·,·,16%,·,
CC(C)(C)OC(=O)N1Cc2ccccc2C[C@H]1C(=O)NCC(=O)Nc1ccc2c(c1)OCCO2,·,·,3%,·,
Cn1c(=O)cc(OCCCC(=O)NCCN2CCN(c3ccccc3F)CC2)c2ccccc21,7%,0%,-3%,·,
CCN(CC)S(=O)(=O)c1ccc(NCc2ccccn2)nc1,·,·,2%,·,
COc1ccc(OC)c(S(=O)(=O)NCCCc2ccccc2)c1,·,·,-23%,·,
CC(=O)c1ccc(OCC(=O)c2ccc(-c3ccccc3)cc2)cc1,?,0%,1%,·,
SMILES,Cruzain inh noDet,Cruzain inh Det,NS1 inh,NS1 inh valid,others
CCCC(=O)Nc1ccc(Cl)c(NC(=S)NC(=O)c2cc3ccccc3o2)c1,5µM*,-3%,?,1,
COc1ccc(OC)c(S(=O)(=O)n2nnc3ccccc32)c1,3%,6%,?,-38,
CC(=O)Nc1ccc(S(=O)(=O)Nc2nc3ccccc3nc2N2CCc3ccccc3C2)cc1,8%,-7%,?,·,
CCOC(=O)c1cc(-c2ccccc2)n(CC(=O)Nc2cccc(OC)c2)c1C,15%,-2%,?,·,
Cc1ccc(-c2nc3ccccc3c(=O)n2-c2c(C)n(C)n(-c3ccccc3)c2=O)cc1,·,·,1%,·,
Cc1cccc(NC(=O)Cn2cc(C(=O)c3ccco3)c3ccccc32)c1C,16%,-11%,·,·,
Cc1ccc(C)c(N2CCN(C(=O)c3cc4ccc5cccnc5c4[nH]3)CC2)c1,-26%,-7%,·,·,
Cc1ccc(NS(=O)(=O)c2ccc(Cl)c(C(=O)Nc3ccccc3-c3nc4ccccc4[nH]3)c2)cc1C,?,-2%,?,·,
O=C(NCCc1ccccc1)C(=O)NCC(c1ccco1)S(=O)(=O)c1cccs1 (stereo unspecified),6%,1%,·,·,
CCOc1ccc(OCC)c(NS(=O)(=O)c2cc(-c3cnc(C)o3)ccc2OC)c1,?,-5%,·,·,
O=C1c2cccc3c(N4CCOCC4)c([N+](=O)[O-])cc(c23)C(=O)N1c1cccc2ccccc12,13µM*,-9%,?,-2,
CCCc1cc(=O)[nH]c(SCC(=O)Nc2ccc3c(c2)CCC3)n1,·,·,3%,·,
O=C(c1cnn2c(C(F)(F)F)cc(-c3cccs3)nc12)N1CCN(C(c2ccccc2)c2ccccc2)CC1,?,-5%,16µM*,7,
CC1CC2(C)Oc3ccccc3C3OCC1(CO)C(C)C32 (stereo unspecified),-9%,3%,?,6,
Cc1ccc(Nc2sc(C(=O)c3ccccc3)c(N)c2C(=O)NC(C)C)cc1,9%,-3%,·,·,
CCOc1ccc(S(=O)(=O)N(CC)CC(=O)NC2CC2)cc1,·,·,8%,·,
Cc1sc2ncnc(Sc3ccccc3C(=O)Nc3ccc(C#N)cc3)c2c1C,12%,-5%,8%,·,
Cn1c(=O)oc2cc(S(=O)(=O)NCCN3CCN(c4ccccc4F)CC3)ccc21,-3%,-1%,0%,·,
CC(=O)NCCNc1cc(-c2ccccc2C)ncn1,6%,4%,·,·,
Cc1cccc(C)c1OCC(=O)Nc1ccccc1C(=O)N1CCOCC1,·,·,3%,·,
O=S(=O)(c1ccccc1)N1CCC2(CCCN(C(c3ccccc3)c3ccccc3)C2)CC1,-4%,-1%,·,·,
CNCCC=C1c2ccccc2CCc2ccccc21,-1%,-1%,-6%,·,
O=[N+]([O-])c1c(Nc2ccccc2O)cc(Cl)c2nonc12,·,·,-58%,·,
Cc1cccc(Cn2c(SCc3ccc(C(=O)NCc4ccccc4F)cc3)nc3ccncc32)c1,-24%,-13%,·,·,
N#Cc1nc(-c2ccco2)oc1NCCCN1CCOCC1,-10%,-4%,2.5µM*,20,
COCCNC(=S)N(CCCN(C)C)Cc1cc2cc3c(cc2[nH]c1=O)OCCO3,·,·,11%,·,
COc1ccc(-n2c(=S)[nH]c3cc(C(=O)NCc4ccco4)ccc3c2=O)c(OC)c1,-5%,-3%,13µM*,4,
COc1ccc(Br)cc1C1CC(=O)N2CN(C)CSC2=C1C#N (stereo unspecified),2%,-6%,-42%,·,
